The text below walks through data of ChEMBL document CHEMBL1157539, “Thousands of chemical starting points for antimalarial lead identification” (Nature, 2010).

Residues, ends and D or L forms follow the SMILES beside them. *: point of attachment. Octanoyl = CCCCCCCC(=O)*

This assay deals with Plasmodium falciparum. Description: GSK_TCMDC: Inhibition of Plasmodium falciparum Dd2 in whole red blood cells, using parasite LDH activity as an index of growth. Test compounds present at 2uM. The format is functional.
`O=S(=O)(Nc1cccc(CCN2CCC(N3CCCCC3)CC2)c1)c1ccc(Oc2ccccc2)nc1`: the Inhibition (usually the drop in the measured response relative to a control, in per cent) is recorded as 0%.
To `Cc1ccccc1Nc1nc(NCc2ccccc2)nc2ccccc12` belongs 35%; to `Br.CCCOc1ccc(OCCCON2C(=N)N=C(N)NC2(C)C)cc1`, 94%.
In the case of `O=C(Nc1ccc(OC2CCN(Cc3ccsc3)CC2)c(Cl)c1)c1ccc(F)cc1.O=C(O)C(F)(F)F`, the Inhibition is 83%.
To `CN1CCC(Oc2ccc(CN3CC[C@H](NC(=O)c4ccc(Cl)c(Cl)c4)C3)c3ccccc23)C1.O=C(O)C(F)(F)F` (stereo not given in full) belongs 82%; to `CC(=O)N(Cc1ccc(CC(C)NCCc2cccc(Cl)c2)cc1)Cc1ccc(CC(C)NCCc2cccc(Cl)c2)cc1` (stereo not given), 94%; to `Cl.Oc1ccc2c(CNCCc3ccccc3)c(O)ccc2c1CNCCc1ccccc1`, 100%.
With `C=CCOc1ccc(-c2c(C)[nH]c(C)c(Br)c2=O)cc1` the figure was 96%.
To `CCOc1ccc2[nH]c(C)cc(=NN=Cc3ccc(Cl)cc3)c2c1` belongs 100%; to `Cc1ccc([N+](=O)[O-])cc1NC(=O)N(CC(O)c1ccccc1)C1CCCCC1` (stereo not given), 98%; to `COc1ccc(CNC(=O)Nc2cc3cc(-c4ccc(CN5CCCC5)cc4)ccc3n3c(C)nnc23)cc1`, 100%.
With `O=C(/C=C/c1ccc(C(F)(F)F)cc1)N1CCc2cc3nccc(N4CCN5CCC[C@H]5C4)c3cc21`, the Inhibition was 21%.
To `CS(=O)(=O)c1ccc(CCNCc2ccc(-c3ccc(CN(C(=O)C4CC(=O)c5ccccc54)C4CCN(Cc5ccccc5)CC4)cc3)nc2)cc1.O=C(O)C(F)(F)F` (stereo not given) belongs 49%; to `COc1ccc(-c2cccc(NC(=O)c3ccc(C#N)cc3)c2)cc1CNC(C)C.O=C(O)C(F)(F)F`, 14%; to `CN(C)C(=O)C(CC(=O)NCc1ccccc1Cl)N(C)C.CN(C)C(=O)CC(C(=O)NCc1ccccc1Cl)N(C)C.O` (stereo not given), 2%.
With `Cc1cccc(CNc2nc(C)cc(NCCC(=O)NCCOc3ccccc3)n2)c1.O=C(O)C(F)(F)F` the figure was 14%; with `O=C(Nc1ccc(OC2CCN(Cc3ccccc3)C2)c(Cl)c1)c1ccc(F)cc1.O=C(O)C(F)(F)F` (stereo not given), 87%.
As to `CCc1cn2c3c(cc(C(=O)N[C@@H](Cc4ccccc4)[C@H](O)CNC4CCC4)cc13)N(C)S(=O)(=O)CC2`, the Inhibition was 98%.
`Cc1ccc(O)cc1Nc1ccnc2ccc(C(C)(C)C)cc12` came in with an Inhibition of 100%.
To `Cn1cncc1C(=O)Nc1cccc(-c2ccc(-c3nc4cc(F)ccc4[nH]3)s2)c1` belongs 27%.
In the case of `O=C(O)C(F)(F)F.O=S(=O)(NCCN1CCCC1)c1ccc(-c2cccc(CNC3Cc4ccccc4C3)c2)cc1`, the Inhibition amounted to 57%.
With `CCCCCCCC(=O)N[C@@H](Cc1ccccc1)C(=O)N[C@H](C(=O)O)C(C)C` (Octanoyl-Phe-Val-OH) the figure was 0%; with `O=S(=O)(c1c(Cl)cc(Cl)cc1Cl)N1CCCCC(c2ccc(Cl)cc2)=N1`, 93%.
With `CC(C)Cn1cc(C2CCN(CCN3CCC(CNC(=O)c4ccc(NC(=O)c5ccc(Cl)cc5)cc4)CC3)CC2)c2ccccc21`, the Inhibition is given as 99%.
To `CCOc1ccc(C(=O)Nc2cc(Br)c3c(c2)CNCC3)cc1C(F)(F)F.Cl` belongs 22%; to `Cn1cncc1C(=O)Nc1ccc(-c2ccc(-c3nc4cc(C(F)(F)F)ccc4[nH]3)cc2)cc1`, 33%; to `Brc1cc(CNCCCNc2nc3ccccc3[nH]2)sc1Br.Cl`, 21%.
To `CC(C)(C)c1ccc(CN2CCC(CNC(=O)c3cc(-c4ccccc4C(F)(F)F)cs3)C2)cc1.O=C(O)C(F)(F)F` (stereo not given) belongs 11%; to `CN1CCC(C(=O)N(Cc2ccc(-c3ccc(CNCCc4ccc(S(C)(=O)=O)cc4)cn3)cc2)C2CCN(Cc3ccccc3)CC2)CC1.O=C(O)C(F)(F)F`, 95%.
With `CCCC(C)Nc1nc(C)cc(N[C@@H](CC(C)C)C(=O)Nc2ccc(OC)cc2)n1.O=C(O)C(F)(F)F` (stereo not given in full) the figure was 68%.
Compound `CN1CC(c2ccccc2)c2cc(O)c(CN3CCCCC3)cc2CC1Cc1ccccc1.Cl` (stereo not given) yielded an Inhibition of 99%.
To `Oc1c(C(Nc2ccccn2)c2ccc(Cl)cc2Cl)ccc2cccnc12` (stereo not given) belongs 60%; to `COc1ccc2nccc([C@@H](O)CN3CCC(NCc4cc5c(F)ccc(F)c5[nH]4)CC3)c2n1.CS(=O)(=O)O`, 76%.
With `N=C(N)NN=CC(=O)Nc1ccc(Br)cc1.O=S(=O)(O)O` the figure was 1%.
To `N#Cc1ccc2[nH]cc(CN3CCC4(CC3)CN(CCNCc3ccccc3)C(=O)CO4)c2c1.O=C(O)C(F)(F)F` belongs 0%; to `CC(C)(C)c1ccc(CN2CCC(CNC(=O)c3cc(-c4cccc(C(F)(F)F)c4)cs3)C2)cc1.O=C(O)C(F)(F)F` (stereo not given), 84%; to `CN(C)CCCOc1ccc(CN2CC[C@H](NC(=O)c3ccc(Cl)c(Cl)c3)C2)c2ccccc12.O=C(O)C(F)(F)F`, 97%.
`O=C(Nc1ccc(-c2nc3ccccc3[nH]2)cc1)c1cccc([N+](=O)[O-])c1` had an Inhibition of 56%.
For `COc1ccc(Nc2ccnc3cc(Cl)ccc23)cc1OC`, the Inhibition stood at 91%.
With `O=C(/C=C/c1ccc(Cl)c(Cl)c1)NCCCCCN1CCCN(C(=O)Nc2ccc([N+](=O)[O-])cc2)CC1` the figure was 28%.
